Counter-ions that a name gives are not always drawn. ± gives the standard deviation or the standard deviation of the averaged measurements.
Key:
Conditions in all cases: 25 µM; exposure: 24-48 hpf
[1] = system: Danio rerio Tg(wt1b:EGFP) embryo, pronephros; experiment: glomerular separation, fold change vs DMSO control; higher = glomeruli further apart (abnormal)
How it was run: (§1)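 Using a Fiji macro, distances and angles were calculated from 16 reference points set by hand on maximum projections of pronephroi imaged dorsally (470 nm, 10 z-slices) in agarose-filled 96-well plates. The dechorionated Tg(wt1b:EGFP) zebrafish embryos had received 25 μM compound in 0.5% DMSO in HEPES-buffered E3 with 0.003% PTU from 24 to 48 hpf at 28.5°C. Values more than 2 SD from a feature's mean were excluded. Each feature appears as a fold change over the mean of DMSO-treated embryos from the same day.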

[2] = system: Danio rerio Tg(wt1b:EGFP) embryo, pronephros; experiment: glomerular width (mean of left and right), fold change vs DMSO control; higher = wider glomerulus
How it was run: as §1

[3] = system: Danio rerio Tg(wt1b:EGFP) embryo, pronephros; experiment: fraction of imaged embryos annotated as normal kidney; higher = less nephrotoxic; extreme values may be limits of the assay
How it was run: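 Tricaine-anaesthetised Tg(wt1b:EGFP) zebrafish larvae were oriented dorsally in agarose-filled 96-well plates, and their pronephroi were recorded by widefield fluorescence at 470 nm in 10 z-slices. Before this, the dechorionated embryos had been exposed in 12-well plates to 25 μM compound in 0.5% DMSO and 5 mM HEPES-buffered E3 with 0.003% PTU, from 24 to 48 hpf at 28.5°C. Maximum projections were annotated manually for each embryo, and the read-out is the fraction per treatment classed as normal kidney.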

[4] = system: Danio rerio Tg(wt1b:EGFP) embryo, pronephros; experiment: pronephric angle neck segment to proximal convoluted tubule (mean of left and right), fold change vs DMSO control; higher = larger pronephric angle
How it was run: as §1

| Compound | glomerular separation [1] | glomerular width [2] | fraction of imaged embryos annotated as normal kidney [3] | pronephric angle neck segment [4] |
| --- | --- | --- | --- | --- |
| CNCCc1ccccn1 [Betahistine mesylate] | 0.815 ± 0.39 | 1.06 ± 0.034 | 0.833 | 0.9697 ± 0.0079 |
| CC(=O)OCC(=O)[C@@]1(OC(C)=O)[C@@H](C)C[C@H]2[C@@H]3C[C@H](F)C4=CC(=O)C=C[C@]4(C)[C@@]3(F)[C@@H](O)C[C@@]21C [Diflorasone Diacetate] | 1.52 ± 0.52 | 1.32 ± 0.052 | 0.727 | 0.973 ± 0.059 |
| COc1ccc(C(=O)c2ccccc2O)c(O)c1 [Dioxybenzone] | 2.57 ± 1.9 | 0.84 ± 0.044 | 0.417 | 1.09 ± 0.018 |
| COc1cc2nc(N(C)CCCNC(=O)C3CCCO3)nc(N)c2cc1OC (stereo not drawn) [Alfuzosin hydrochloride] | 1.23 ± 0.62 | 1.01 ± 0.02 | 0.818 | 0.953 ± 0.036 |
| CC1(C)S[C@@H]2[C@H](NC(=O)[C@H](NC(=O)N3CCNC3=O)c3ccccc3)C(=O)N2[C@H]1C(=O)O [Azlocillin sodium salt] | 0.819 ± 0.3 | 1.01 ± 0.023 | 0.5 | 0.928 ± 0.015 |
| Clc1ccc(COC(Cn2ccnc2)c2ccc(Cl)cc2Cl)c(Cl)c1 (stereo not drawn) [Miconazole] | 3.42 ± 1.6 | 0.865 ± 0.069 | 0.0909 | 1.481 ± 0.012 |
| CC12CC3CC(C)(C1)CC(N)(C3)C2 [Memantine Hydrochloride] | 1 ± 0.34 | 1.05 ± 0.079 | 0.917 | 0.9526 ± 0.0081 |
| C[C@@H]1C[C@H]2[C@@H]3CCC4=CC(=O)C=C[C@]4(C)[C@@]3(Cl)[C@@H](O)C[C@]2(C)[C@@]1(OC(=O)c1ccco1)C(=O)CCl [Mometasone furoate] | 0.99 ± 0.37 | 1.26 ± 0.082 | 0.455 | 0.993 ± 0.085 |
| CC(NCCC(c1ccccc1)c1ccccc1)c1ccccc1 (stereo not drawn) [Fendiline hydrochloride] | 1.17 ± 0.28 | 0.995 ± 0.018 | 0.727 | 1 ± 0.036 |
| CN1C(C(=O)Nc2ccccn2)=C(O)c2sccc2S1(=O)=O [Tenoxicam] | 0.97 ± 0.16 | 0.985 ± 0.022 | 0.917 | 0.999 ± 0.028 |
| CC1(C)NC(=O)N(c2ccc([N+](=O)[O-])c(C(F)(F)F)c2)C1=O [Nilutamide] | 1.14 ± 0.42 | 1.13 ± 0.035 | 0.667 | 0.945 ± 0.013 |
| CC(C)(C(=O)c1cccnc1)c1cccnc1 [Metyrapone] | 0.85 ± 0.27 | 0.961 ± 0.039 | 0.9 | 1.03 ± 0.076 |
| CC(C)[C@H](N)C(=O)OCCOCn1cnc2c(=O)nc(N)[nH]c21 [Valacyclovir hydrochloride] | 0.851 ± 0.28 | 1 ± 0.066 | 0.917 | 0.955 ± 0.044 |
| CNC(C)CCC=C(C)C (stereo not drawn) [Isometheptene mucate] | 0.941 ± 0.26 | 0.958 ± 0.039 | 0.917 | 0.977 ± 0.024 |
| Cc1[nH]c(=O)c(C#N)cc1-c1ccncc1 [Milrinone] | 1.13 ± 0.36 | 1.01 ± 0.047 | 0.917 | 0.9759 ± 0.0011 |
| NC(=O)N/N=C/c1ccc([N+](=O)[O-])o1 [Nitrofural] | 0.881 ± 0.24 | 1.02 ± 0.047 | 1 | 0.982 ± 0.017 |
| Cc1ncc(CO)c(CO)c1O [Pyridoxine hydrochloride] | 0.838 ± 0.25 | 1.04 ± 0.019 | 1 | 1.06 ± 0.061 |
| CN1CCC(=C2c3ccccc3C=Cc3ccccc32)CC1 [Cyproheptadine hydrochloride] | 1.28 ± 0.31 | 0.94 ± 0.06 | 0.667 | 1.2 ± 0.081 |
| CC1(C)O[C@@H]2C[C@H]3[C@@H]4C[C@H](F)C5=CC(=O)C=C[C@]5(C)[C@@]4(F)[C@@H](O)C[C@]3(C)[C@]2(C(=O)CO)O1 [Fluocinolone acetonide] | 1.23 ± 0.54 | 1.26 ± 0.028 | 0.0833 | 1.02 ± 0.065 |
| CC(C)(C)NCC(O)COc1cccc2c1CCC(=O)N2 (stereo not drawn) [Carteolol hydrochloride] | 1.21 ± 0.32 | 0.909 ± 0.034 | 0.917 | 1.01 ± 0.027 |
| Cc1ccc(-c2cc(C(F)(F)F)nn2-c2ccc(S(N)(=O)=O)cc2)cc1 [Celecoxib] | 0.968 ± 0.38 | 0.913 ± 0.059 | 0.833 | 1.06 ± 0.014 |
| CCc1cc(C(N)=S)ccn1 [Ethionamide] | 0.955 ± 0.39 | 0.97628 ± 0.00041 | 0.75 | 0.96 ± 0.039 |
| O=C1c2cccc(O)c2C(=O)c2c(O)cccc21 [1,8-Dihydroxyanthraquinone] | 1.16 ± 0.45 | 1 ± 0.04 | 0.917 | 1.03 ± 0.036 |
| C[C@@]1(O)CCOC(=O)C1 [Mevalonic-D, L acid lactone] | 0.897 ± 0.23 | 1.09 ± 0.03 | 0.75 | 1.062 ± 0.0042 |
| CCOC(=O)OC(C)OC(=O)[C@@H]1N2C(=O)[C@@H](NC(=O)[C@H](N)c3ccccc3)[C@H]2SC1(C)C (stereo partly drawn) [Bacampicillin hydrochloride] | 0.948 ± 0.29 | 1.01 ± 0.017 | 0.917 | 0.968 ± 0.034 |
| CN1CCOC(c2ccccc2)c2ccccc2C1 (stereo not drawn) [Nefopam hydrochloride] | 0.828 ± 0.19 | 0.982 ± 0.05 | 0.909 | 1.02 ± 0.012 |
| CC(C(=O)O)c1ccc(-c2ccccc2)c(F)c1 (stereo not drawn) [Flurbiprofen] | 5.61 ± 1.3 | 0.48 ± 0.02 | 0 | 1.96 ± 0.059 |
